In experiment [1] the test system is Human papillomavirus type 1a protein E7 (residues 44-93). The experiment in a line: small molecules binding HPV E7 44-93 – biochemical, small-molecule microarray, residues 44-93, 635 nm fluorescence, primary screen (AID 1108).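 Also: E7 fragment applied at 1 µg/mL in TBST for 1 h at 4 C; score combines spot fluorescence with its signal to noise ratio.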 To be noted: fluorescence 635 nm, higher = more signal.
Experiment [2] is described as follows: hepatitis C replication reporter changes, two-sided – Huh7 cells, luciferase reporter, HCV replication inhibitor project, primary screen (AID 1109).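 Also: huh7 hepatoma cells harbouring a luciferase neomycin HCV replicon reporter; luciferase luminescence as measure of HCV replicon replication; test concentration not given here.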 The note with it: Huh7 HCV replicon luciferase reporter, 48 h; higher = more signal. In general terms: Reporter assays use an easily measured gene product as a stand-in for the process of interest.
The target in experiment [3] is Left-right determination factor 2 (Homo sapiens) (UniProt O00292). The experiment in a line: small molecules binding LEFTY2 protein – biochemical, small-molecule microarray, 635 nm fluorescence scan, primary screen (AID 1110). The note with it: higher = more signal.
Chain of Left-right determination factor 2 (Homo sapiens) (O00292 whole entry, looked up): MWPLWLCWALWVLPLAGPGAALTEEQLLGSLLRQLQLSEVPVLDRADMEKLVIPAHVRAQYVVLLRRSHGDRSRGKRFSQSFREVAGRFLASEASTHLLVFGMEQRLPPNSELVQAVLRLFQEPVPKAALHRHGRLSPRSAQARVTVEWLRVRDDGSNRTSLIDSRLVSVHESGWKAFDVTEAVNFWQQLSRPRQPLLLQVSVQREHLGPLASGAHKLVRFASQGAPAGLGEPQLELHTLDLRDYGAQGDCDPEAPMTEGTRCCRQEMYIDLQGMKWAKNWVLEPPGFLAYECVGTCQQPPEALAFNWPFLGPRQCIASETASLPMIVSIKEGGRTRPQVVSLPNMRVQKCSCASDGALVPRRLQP
For experiment [4], the target named is Calmodulin-1 (Homo sapiens) (UniProt P0DP23). As to the kind of experiment: small molecules binding calmodulin-1 with EGTA – biochemical, small-molecule microarray, Cy5-labelled CALM1, profiling panel (AID 1111).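 Also: labelled calmodulin applied in Tris saline Tween buffer holding calcium plus EGTA and DTT.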 The note with it: Cy5-CALM1 binding fluorescence, higher = more signal.
Experiment [5] has the same target. As to the kind of experiment: small molecules binding Ca-loaded calmodulin-1 – biochemical, small-molecule microarray, Cy5-labelled CALM1, plus calcium, artefact control for SMM control-protein annotation, profiling panel (AID 1112).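 Also: score merges spot fluorescence with signal to noise from triplicate slides.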 The note with it: Cy5-CALM1 binding fluorescence, higher = more signal.
Experiment [6] in a line: probe aWnt5a binding to arrayed compounds – biochemical, biotinylated probe, 635/667 nm fluorescence, primary screen (AID 1113).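 Also: score merges 667 nm fluorescence intensity with signal-to-noise per printed feature.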 To be noted: small-molecule microarray, higher = more signal.
Experiment [7] can be described thus: probe aShh binding to arrayed compounds – biochemical, biotinylated probe, 635/667 nm fluorescence, primary screen (AID 1114).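 Also: probe is biotin-labelled aShh protein from a stem cell growth factor screen; measures binding of labelled protein to compounds printed on the slide; score merges feature fluorescence at 667 nm with signal-to-noise.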 The note with it: small-molecule microarray, higher = more signal.
The nature of experiment [8]: probe aNog binding to arrayed compounds – biochemical, biotinylated probe, 635/667 nm fluorescence, primary screen (AID 1115).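 Also: probe is biotinylated aNog protein used at 0.15 µg/mL for 1 h at 4 C; z-score combines 667 nm fluorescence of each spot with its signal to noise.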 The note with it: small-molecule microarray, higher = more signal.
Experiment [9] deals with Torsin-1A-interacting protein 1 (Homo sapiens) (UniProt Q5JTV8). As to the kind of experiment: compound microarray binding of lysate hLAP1 – cell lysate, small-molecule microarray, COS7 lysate, 635/667 nm fluorescence, primary screen (AID 1116). The note with it: 635 nm fluorescence, higher = more signal.
Chain of Torsin-1A-interacting protein 1 (Homo sapiens) (Q5JTV8 whole entry, looked up): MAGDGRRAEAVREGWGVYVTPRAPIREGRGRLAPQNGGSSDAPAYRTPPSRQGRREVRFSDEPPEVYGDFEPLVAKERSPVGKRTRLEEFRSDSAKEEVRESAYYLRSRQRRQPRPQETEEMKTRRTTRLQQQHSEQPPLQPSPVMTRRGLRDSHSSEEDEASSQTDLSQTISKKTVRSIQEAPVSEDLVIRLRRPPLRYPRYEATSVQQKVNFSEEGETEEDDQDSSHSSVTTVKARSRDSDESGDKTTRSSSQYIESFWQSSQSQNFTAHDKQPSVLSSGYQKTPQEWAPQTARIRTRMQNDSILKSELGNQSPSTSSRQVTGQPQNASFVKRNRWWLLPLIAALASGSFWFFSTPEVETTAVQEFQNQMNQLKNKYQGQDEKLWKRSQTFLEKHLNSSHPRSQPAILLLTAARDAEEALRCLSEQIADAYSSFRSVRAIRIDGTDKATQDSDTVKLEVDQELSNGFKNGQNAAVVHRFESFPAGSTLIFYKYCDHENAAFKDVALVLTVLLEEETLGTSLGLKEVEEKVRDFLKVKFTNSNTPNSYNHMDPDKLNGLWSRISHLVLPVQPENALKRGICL
The target of experiment [10] is Alpha-bungarotoxin (Bungarus multicinctus) (UniProt P60615). As to the kind of experiment: compounds binding labelled alpha-BTX control protein – biochemical, small-molecule microarray, Alexa647 label, 635/667 nm fluorescence, artefact control for SMM control protein annotation, profiling panel (AID 1117). To be noted: alpha-BTX-A647 binding fluorescence, higher = more signal.
Chain of Alpha-bungarotoxin (Bungarus multicinctus) (P60615 whole entry, looked up): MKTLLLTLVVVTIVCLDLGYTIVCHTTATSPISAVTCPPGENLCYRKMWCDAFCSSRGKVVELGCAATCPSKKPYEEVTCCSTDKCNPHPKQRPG

Experiment [11] addresses Albumin (Bos taurus) (UniProt P02769). The experiment in a line: compounds binding labelled BSA control protein – biochemical, small-molecule microarray, Alexa647 label, 635/667 nm fluorescence, artefact control for SMM control protein annotation, profiling panel (AID 1118).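 Also: score merges 667 nm emission intensity and signal-to-noise per printed compound spot.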 The note with it: BSA-A647 binding, fluorescence 635 nm, higher = more signal.
A short description of experiment [12]: probe aXIP binding to arrayed compounds – biochemical, NeuroSMM set, 635/667 nm fluorescence, primary screen (AID 1119).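 Also: probe is the protein aXip251-270 applied at 1 µg/mL to compound-printed slides; binding of probe to printed compounds measured as 667 nm fluorescence plus signal to noise.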 To be noted: small-molecule microarray, higher = more signal, called active from +8 up or from −8 down.
A short description of experiment [13]: probe aNOTCH3 binding on compound microarray – biochemical, small-molecule microarray, 635/667 nm fluorescence, primary screen (AID 1120).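 Also: probe is a biotin-tagged antibody raised against NOTCH3 rather than NOTCH3 protein; score merges spot fluorescence near 667 nm with spot signal to noise.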 To be noted: higher = more signal.
The nature of experiment [14]: probe aNOTCH2 binding on compound microarray – biochemical, small-molecule microarray, 635/667 nm fluorescence, primary screen (AID 1121).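 Also: score merges feature fluorescence read at 667 nm with its signal to noise.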 To be noted: higher = more signal.
Experiment [15] addresses Carbonic anhydrase 2 (Homo sapiens) (UniProt P00918). As to the kind of experiment: compounds binding carbonic anhydrase 2 – biochemical, small-molecule microarray, Alexa647-labelled CAII, profiling panel (AID 1122). The note with it: CAII-A647 binding fluorescence, higher = more signal.
Experiment [16] in a line: COS7 lysate on small-molecule microarray, probe aHis, 635 nm (AID 1123).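 Also: z-score combines 667nm fluorescence intensity with signal-to-noise per printed compound spot.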 To be noted: COS7 cell lysate, fluorescence, higher = more signal.
The nature of experiment [17]: probe aLAP1 signal on lysate-treated microarray – cell lysate, small-molecule microarray, COS7 lysate, primary screen (AID 1124).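 Also: lysate comes from COS7 cells expressing LAP1 and is applied at 0.3 µg/mL; score merges spot fluorescence near 667 nm with signal-to-noise over triplicate slides.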 To be noted: probe aLAP1, fluorescence, higher = more signal.
The subject of experiment [18] is Sam68 (KHDRBS1). The experiment in a line: compounds binding KHDRBS1 protein – biochemical, small-molecule microarray, 635 nm fluorescence, primary screen (AID 1125).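 Also: score merges 667 nm channel intensity with signal to noise over triplicate slides.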 The note with it: higher = more signal.
Experiment [19] deals with Chordin-like protein 2 (CHRDL2). The experiment in a line: compounds binding chordin-like 2 – biochemical, small-molecule microarray, 635 nm fluorescence, primary screen (AID 1126).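 Also: printed compound slides probed with Chrdl2 protein at 4 µg/mL for 1 h at 4 C; score merges 667 nm emission intensity with signal to noise over three replicate slides.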 The note with it: fluorescence 635 nm, higher = more signal.
The target of experiment [20] is Concanavalin-A (Canavalia ensiformis) (UniProt P02866). As to the kind of experiment: compounds binding concanavalin A lectin – biochemical, small-molecule microarray, Alexa647 label, 635 nm, artefact control for SMM control protein annotation, primary screen (AID 1127).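 Also: z combines 667 nm emission intensity with signal-to-noise across three replicate slides.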 The note with it: ConA-A647 binding fluorescence, higher = more signal.
Chain of Concanavalin-A (Canavalia ensiformis) (P02866 whole entry, looked up): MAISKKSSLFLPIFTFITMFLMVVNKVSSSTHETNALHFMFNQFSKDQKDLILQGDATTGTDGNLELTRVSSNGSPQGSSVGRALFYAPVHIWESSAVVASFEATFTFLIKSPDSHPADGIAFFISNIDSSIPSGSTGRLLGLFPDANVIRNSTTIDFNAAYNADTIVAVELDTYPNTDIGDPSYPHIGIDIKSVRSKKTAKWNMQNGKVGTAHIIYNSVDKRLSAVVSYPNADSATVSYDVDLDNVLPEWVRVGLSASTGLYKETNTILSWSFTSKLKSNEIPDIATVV

Where “and” joins values, the source holds several entries; their conditions need not be identical. Equal values may be shown once. Calls of active or inactive are those of the source.

Chain of Albumin (Bos taurus) (P02769 whole entry, looked up): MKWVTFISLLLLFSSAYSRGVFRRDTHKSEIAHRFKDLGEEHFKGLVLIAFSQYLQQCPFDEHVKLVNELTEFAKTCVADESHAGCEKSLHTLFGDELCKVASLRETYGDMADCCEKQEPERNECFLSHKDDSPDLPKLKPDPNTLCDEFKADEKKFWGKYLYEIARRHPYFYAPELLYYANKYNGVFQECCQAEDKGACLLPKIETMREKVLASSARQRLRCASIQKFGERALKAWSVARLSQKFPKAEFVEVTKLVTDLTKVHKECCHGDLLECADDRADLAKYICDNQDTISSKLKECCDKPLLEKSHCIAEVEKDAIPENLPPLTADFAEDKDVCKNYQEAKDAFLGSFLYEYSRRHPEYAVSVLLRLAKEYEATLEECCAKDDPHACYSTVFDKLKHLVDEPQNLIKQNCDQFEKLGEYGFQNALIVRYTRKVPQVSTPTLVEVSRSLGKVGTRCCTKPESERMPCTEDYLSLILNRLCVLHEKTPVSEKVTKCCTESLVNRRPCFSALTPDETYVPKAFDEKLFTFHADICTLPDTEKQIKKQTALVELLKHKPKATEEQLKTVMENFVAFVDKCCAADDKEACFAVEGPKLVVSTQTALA

Consider `CON(C)C(=O)c1nnc2c3ccccc3n(S(=O)(=O)c3ccc(C)cc3)c2n1`, for which the composite z-score is 0.652 and 1.1 in [1]; 0.755 and 0.321 in [3]; 0.761 and -0.142 in experiment [4]; -0.318 and -1.11 in experiment [5]; -0.0748 and -0.006 in experiment [6]; -0.223 and 0.0022 in [7]. For the same compound, the composite z-score in [8] is -0.373 and 0.0369; in [9], 0.637 and 0.223; in experiment [10], 0.787 and 0.219; in [11], 0.622 and 0.0016; in experiment [13] it was -0.0111 and 0.211; in experiment [14] it was -0.104 and -0.109. In addition, the composite z-score in experiment [15] is 0.393 and 0.481; in experiment [16], 0.19 and 1; in experiment [17], 0.101 and 0.208; in experiment [18] it was 0.41 and 1.3; in experiment [19], 0.828 and 0.553; in experiment [20], 1.1 and 1.14. The z-score in [2] is 1.78 and 1.38. Further, in experiment [12], the composite Z-score was 0.891 (inactive) and 0.79 (inactive).

In the case of `O=C1[C@H]2[C@H]3[C@H](O)[C@H](O)CC(=NOCc4ccccc4)[C@H]3CC[C@H]2C(=O)N1Cc1ccccc1`, the composite z-score was -0.424 in [1]; 0.552 in [3]; -0.0595 in [4]; -0.477 in experiment [5]; -0.222 in experiment [6]; -0.0772 in [7]. Also, the composite z-score is -0.182 in experiment [8]; 0.197 in [9]; -0.0806 in experiment [10]; 0.273 in experiment [11]; -0.136 in [13]; -0.0729 in experiment [14]. The composite z-score in experiment [15] is 0.0146; in experiment [16], 0.233; in experiment [17], -0.123; in [18], -0.873; in [19], 0.374; in experiment [20], -0.229. For the same compound, the z-score in experiment [2] is -0.44. The composite Z-score in experiment [12] is -0.283 (inactive).

In the case of `C=CCN(CCCCC)C(=O)C(c1cccs1)N(C(=O)/C=C\C(=O)O)c1ccc(CCO)cc1` (stereo not given), the composite z-score in [1] is 0.0979 and -0.457; in [3], -3.06 and -2.73; in [4] it was -0.783 and -0.531; in experiment [5] it was 0.0708 and 0.542; in experiment [6], -0.284 and -0.211; in experiment [7], 0.289 and -0.154. Also, the composite z-score in [8] is -0.23 and -0.241; in experiment [9] it was -0.755 and -0.0484; in experiment [10], -0.89 and -0.874; in [11], 0.516 and -0.0786; in [13] it was -0.499 and -0.508; in experiment [14] it was -0.183 and -0.0859. For the same compound, the composite z-score was 0.821 and 0.562 in experiment [15]; 0.455 and -0.0142 in experiment [16]; 0.411 and 0.0933 in experiment [17]; -0.815 and -0.524 in experiment [18]; -0.96 and -1.97 in experiment [19]; -0.222 and -0.806 in experiment [20]. The z-score in experiment [2] was -0.779 and -0.741. In addition, in experiment [12], the composite Z-score is 0.598 (inactive) and -0.378 (inactive).

`CCCNC(=O)OC[C@H]1O[C@H](CCON=C(C)CCN2CCc3nc(-c4ccccc4)c(-c4ccccc4)cc3C2)C=C[C@@H]1Oc1ccc(OC)cc1`: the composite z-score in experiment [1] is 0.518; in experiment [3], 0.135; in experiment [4], -0.0233; in experiment [5] it was -0.0536; in experiment [6], -0.0535; in experiment [7], -0.0299. Besides, the composite z-score in experiment [8] is -0.321; in experiment [9], 0.32; in experiment [10] it was 0.316; in experiment [11] it was 0.216; in experiment [13] it was 0.0179; in [14] it was -0.108. The composite z-score is -0.0398 in experiment [15]; 0.73 in experiment [16]; 0.354 in experiment [17]; 0.389 in experiment [18]; -0.273 in [19]; 0.472 in experiment [20]. This compound also came in with a z-score in experiment [2] of -3.28. The composite Z-score in experiment [12] is 0.126 (inactive).

With `C=CCN(C(=O)C(c1cccs1)N(C(=O)/C=C\C(=O)O)c1c(Cl)cccc1CO)c1ccc(OC)cc1` (stereo not given), the composite z-score in experiment [1] is -0.523 and -0.539; in [3] it was -2.96 and -1.51; in experiment [4] it was -0.0794 and -0.107; in [5], 1.06 and 0.804; in experiment [6], -0.285 and -0.096; in experiment [7], -0.0011 and 0.173. Moreover, the composite z-score in experiment [8] is 0.709 and -0.0216; in experiment [9], 1.81 and -0.188; in experiment [10], -1.73 and -0.053; in experiment [11] it was -0.464 and -0.473; in [13], -0.374 and -0.246; in experiment [14] it was -0.179 and -0.127. Moreover, the composite z-score in experiment [15] is 0.819 and 0.837; in experiment [16], 1.8 and 0.329; in [17], 0.78 and 0.281; in experiment [18] it was -0.818 and -0.2; in experiment [19], -4.02 and -0.896; in experiment [20] it was -0.772 and -1.14. Further, in experiment [2], the z-score was -0.16 and -0.604. Also, the composite Z-score in experiment [12] was -0.244 (inactive) and 0.222 (inactive).
